This is a sample that favours compounds with a hit; in the whole collection about 12% have one here.
Pf growth 96h: P. falciparum growth inhibition at 96 hour, primary screen for plastid delayed-death inhibitors | 320,000 tested, 6.9% active | Potency, µM (titrated, usually from 28.7 µM), inactives show at the highest dose activity change, negative = inhibition, most hits filed as inhibitors | P. falciparum luciferase reporter growth, 96 h; note: % is set by controls: 0 for no effect and ±100 for the full control effect
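P. falciparum expressing integrated firefly luciferase grown in erythrocytes (2% hematocrit, 0.05% parasitemia final) with compounds for 96 hours at 37 C, 5% CO2. Growth inhibition read as loss of luminescence after adding luciferase detection reagent.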
Sm TGR block: inhibitors of Schistosoma mansoni thioredoxin glutathione reductase; Q962Y6; purified TGR, DTNB reduction, TNB absorbance 405 nm; Potency, µM (top dose mostly 114 µM), without a hit: at the highest dose activity change, negative = inhibition, hits mostly inhibitors; 360,000 tested, 3% active; AID 485364; note: % is set by controls: 0 for no effect and ±100 for the full control effect; nearly all actives have a fitted effect of over 60% in size
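First, TGR (20 nM dispensed) and NADPH were mixed with compound. Second, a 15 min room-temperature incubation followed. Third, further NADPH and then DTNB were added to start the reaction. Finally, TNB absorbance was monitored kinetically.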
Pf growth 48h: inhibits P. falciparum growth in the first generation, 48 h | P. falciparum luciferase growth in erythrocytes, 48 h | Potency, µM (top dose mostly 28.7 µM), for the others: top-dose activity change, negative = inhibition, usual class: inhibitors | 310,000 tested, 5.9% active | AID 504832; note: % is set by controls: 0 for no effect and ±100 for the full control effect
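Here the parasites carry a stable luciferase gene and grow inside erythrocytes in Albumax-based RPMI medium with compound for one erythrocytic cycle. Activity is scored as loss of luminescent signal.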
SARS PLP yeast: blocks SARS-CoV papain-like protease in a yeast assay; Potency, µM (highest dose often 32.9 µM), for inactives: at the top dose activity, positive = growth rescue, most hits filed as activators; AID 485353; S. cerevisiae expressing SARS-CoV PLpro, growth rescue; 330,000 tested, 0.19% active; calls by dose curve; note: 0% is about no effect; nearly all actives have a fitted effect of over 55% in size
* = called active by the depositor. Unless noted, calls come from the whole dose curve; as a rule, active = well fitted curve in the direction sought with a large enough effect; inconclusive = small, poorly fitted or top-dose-only effect, or another doubt; inactive = no such curve, though single readings can be large; an effect the other way counts as inactive or inconclusive. Potency is the fitted concentration of half-maximal effect.

How did Cc1cc(-n2c(SCC(=O)NCCC3=CCCCC3)nc3n[nH]c(C)c3c2=N)ccc1Cl do in these assays?
Pf growth 96h: 4.7µM*; Sm TGR block: 3%; Pf growth 48h: inconclusive; SARS PLP yeast: -1%

Results for CCc1ccccc1NC(=O)NC(CC)Cn1nnc2ccccc2c1=O (stereo unspecified) ?
Sm TGR block: 1%

Results for COc1cc(Cl)c(NC(=O)CN(C)S(=O)(=O)c2ccc3[nH]c4c(c3c2)CCCC4)c(OC)c1 ?
Sm TGR block: 4%

What do the screens show for `COc1cc2cc(CN(Cc3nnnn3Cc3ccco3)C3CCCCC3)c(=O)[nH]c2cc1OC`?
Sm TGR block: 13µM*; Pf growth 48h: 8.3µM*; SARS PLP yeast: 4%

Results for O=C(OCC(=O)N1CCOCC1)c1ccc2[nH]c3c(c2c1)CCCC3 ?
Pf growth 96h: 17%; Sm TGR block: -1%; Pf growth 48h: 27%; SARS PLP yeast: 0%

What do the screens show for `Brc1ccc(C2=Nn3cnnc3SC2)cc1`?
Pf growth 96h: inconclusive; Sm TGR block: 10%; Pf growth 48h: 154%; SARS PLP yeast: -5%

Results for Cn1cc(CN2CCC(C(O)c3cccs3)CC2)c(-c2cccc(Cl)c2)n1 (stereo unspecified) ?
Pf growth 96h: inconclusive; Sm TGR block: 6%; Pf growth 48h: 9.3µM*; SARS PLP yeast: 0%

How did CSc1nc(O)c(C(c2ccc(C)cc2)c2c(O)nc(SC)[nH]c2=O)c(=O)[nH]1 do in these assays?
Pf growth 96h: 8%; Sm TGR block: 45µM*; Pf growth 48h: -22%; SARS PLP yeast: 10%

How did Cc1nc(C)c(C(=O)C2=C(O)C(=O)N(CCN3CCOCC3)C2c2ccco2)s1 (stereo unspecified) do in these assays?
Sm TGR block: 28µM*; Pf growth 48h: 6%; SARS PLP yeast: -2%

Results for COC(=O)CN1C(=O)CSc2ccc(S(=O)(=O)Nc3ccccc3)cc21 ?
Sm TGR block: 1%

How did Cc1ccc(CNC(=O)CSc2ncc3c(n2)-c2ccc(Cl)cc2N(Cc2ccccc2)S3(=O)=O)cc1 do in these assays?
Sm TGR block: 2%

How did Clc1ccc(CNC2CCN(Cc3ccccc3)CC2)cc1 do in these assays?
Pf growth 96h: inconclusive; Sm TGR block: 4%; Pf growth 48h: 4.1µM*; SARS PLP yeast: 2%

How did CC(=O)NCCC(=O)Nc1cc(S(=O)(=O)N2CCOCC2)ccc1Oc1ccccc1 do in these assays?
Pf growth 96h: 12µM*; Sm TGR block: -1%; Pf growth 48h: -11%; SARS PLP yeast: 0%

What do the screens show for `COc1ccc2c(c1)c(=O)c(S(=O)(=O)c1ccccc1)cn2CC(=O)Nc1ccc(C)c(Cl)c1`?
Sm TGR block: -1%

How did Cc1cccc(S(=O)(=O)N(CC(=O)Nc2ccccc2C)Cc2ccco2)c1 do in these assays?
Pf growth 96h: 12µM*; Sm TGR block: 4%; SARS PLP yeast: -2%

Results for CC(=O)c1ccc(S(=O)(=O)Nc2ccc(C(=O)NCC(c3cccs3)N3CCOCC3)cc2)cc1 (stereo unspecified) ?
Pf growth 96h: -9%; Sm TGR block: 14µM*; Pf growth 48h: inconclusive

Results for O=C1N(CCCN2C(=O)C3(OCCO3)c3ccccc32)c2ccccc2C12OCCO2 ?
Pf growth 96h: 8.3µM*; Sm TGR block: 24%; Pf growth 48h: inconclusive; SARS PLP yeast: -4%

How did O=c1c2ccccc2nc(-c2ccc(Cl)cc2Cl)n1CCCn1ccnc1 do in these assays?
Pf growth 96h: inconclusive; Sm TGR block: 28%; Pf growth 48h: inconclusive; SARS PLP yeast: -5%

How did CC(C)NC(=S)N/N=C/c1cccs1 do in these assays?
Pf growth 96h: 3.3µM*; Sm TGR block: inconclusive; SARS PLP yeast: inconclusive

How did COc1cc(/C=C2\SC(=S)NC2=O)ccc1OS(=O)(=O)c1ccccc1 do in these assays?
Pf growth 96h: 211%; Sm TGR block: -1%; Pf growth 48h: -29%; SARS PLP yeast: -43%

Results for COc1ccc(C(=O)NC(=S)NCc2ccccc2)cc1OC ?
Pf growth 96h: 10%; Pf growth 48h: -8%; SARS PLP yeast: 2%

What do the screens show for `Cc1cc(NC(=O)CSc2nccn2-c2cccc(Cl)c2)no1`?
Pf growth 96h: -5%; Sm TGR block: -1%; Pf growth 48h: -9%; SARS PLP yeast: -2%

Bioassay records deposited in PubChem BioAssay by National Center for Advancing Translational Sciences (NCATS).
